# The campaign covered roughly 1,500 compounds. About 460 (31%) were called active.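 Rule for the calls: active = viability at or below 80% at any tested concentration, marking the compound as toxic; inactive = the rest.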 The list is a sample of the results. A call without a number means that no potency is given here. Potency and affinity values are given separately.
# Assay: viability loss in THP-1 monocytes – THP-1 cells, cytotoxicity control for Vif-APOBEC3G degradation inhibitor project, dose response (AID 1117359)
# Settings: THP-1 viability, CellTiter-Glo luminescence, 72 h; series mostly up to 40 µM
row,SMILES,outcome
1,CCOC(=O)C1(C)NC(c2ccco2)C2C(=O)N(CC)C(=O)C21 (configuration not stated),inactive
2,O=C1CC(c2ccco2)CC(O)=C1C=NCC1CCNCC1 (configuration not stated),inactive
3,Cc1cccc(/C=C(\C(=O)O)c2ccc(S(=O)(=O)N3CCCC3)s2)c1,inactive
4,O=C(C1CCN(S(=O)(=O)N2CCC3(CC2)OCCO3)CC1)N1CCOCC1,inactive
5,COc1ccccc1NCCC(=O)OCC(=O)NCc1ccco1,inactive
6,CCOC(=O)c1ccc(NC(=O)CSCc2ccco2)cc1,inactive
7,Cc1ccc(NC(=O)CNC(=O)COc2ccccc2)nc1,inactive
8,COc1cccc(C(=O)N2CCN(Cc3nc(CC4CC4)no3)CC2)c1,inactive
9,CCCCC(O)(CCCC)C(=O)N/N=C(\C)c1ccc(Cl)cc1,inactive
10,NC(=O)c1ccc(N2CCN(c3ccc(O)cc3)CC2)c([N+](=O)[O-])c1,inactive
11,CCC(=O)Nc1ccc(S(=O)(=O)NC[C@H]2O[C@@H](n3cc(C)c(=O)[nH]c3=O)C[C@@H]2O)cc1,inactive
12,C=C(C)C1CC=C(C)/C(=N\NC(=O)CCC(=O)Nc2ccc(C)c(C)c2)C1 (configuration not stated),inactive
13,c1coc(CNc2nc(-c3cccs3)cs2)c1,inactive
14,O=C(Nc1cc(Cl)cc(Cl)c1)c1coc(=O)c(Br)c1,inactive
15,C[c-]1[c-](C)[c-](C)[c-](C)[c-]1C.[Fe].c1cc2nccc(N3CCCC3)[c-]2c1 (configuration not stated),inactive
16,CCn1c(SC(C)C)nnc1-c1cc(-c2ccccc2)sc1N,inactive
17,COc1ccc(C(=O)O)cc1S(=O)(=O)N1CCCc2ccccc21,inactive
18,COCCn1c(SCC(=O)Nc2ccccc2F)nc2c([nH]c3ccccc32)c1=O,inactive
19,CC1=C(C#N)C(=O)N(C2CCS(=O)(=O)C2)C(=O)/C1=C\c1ccc(C)o1 (configuration not stated),inactive
20,S=c1[nH]nc(COc2ccc(Cl)cc2)n1Cc1ccccc1,inactive
21,CCCC(=O)NC(C)C(c1cccs1)N1CCN(C)CC1 (configuration not stated),inactive
22,CCOc1ccccc1N1C(=O)CC(Nc2ccc(N3CCOCC3)cc2)C1=O (configuration not stated),inactive

row,SMILES,outcome
1,CN(C(=O)COc1ncnc2sccc12)c1ccccc1,inactive
2,O=C(C1CCC(CNc2c(N3CCCCC3)c(=O)c2=O)CC1)N1CCN(C2CCCCC2)CC1 (configuration not stated),inactive
3,CC(=O)N1CCN(c2ccc(NCc3ccccc3)cc2)CC1,inactive
4,Cc1sc2nc(C)n(/N=C/c3ccccc3O)c(=O)c2c1C,inactive
5,COc1cc2c(cc1N)-c1ccc(N)cc1C2,inactive
6,C=C(C)C(=O)Nc1cccc(C2=NOC3(C2)C[C@@H](C(N)=O)N(C(=O)c2cc([N+](=O)[O-])cc([N+](=O)[O-])c2)C3)c1 (some centres not stated),inactive
7,O=C(O)c1cc(Nc2cc(Cl)c3nonc3c2[N+](=O)[O-])ccc1O,inactive
8,Cc1ccc(S(=O)(=O)Cn2nnnc2C(CC(C)C)N2CCN(C)CC2)cc1 (configuration not stated),inactive
9,Cc1cc(C)cc(NCCC#N)c1,inactive
10,CCOC(=O)C1=C(O)/C(=C\c2ccc(CNC(=O)C(=O)Nc3ccccc3)o2)N=C1C,inactive
11,CCCOC(=O)Nc1sc2c(c1C(=O)OCC)CCC2,inactive
12,Cc1c(C(=O)O)cccc1-n1c(C)cc(/C=N/Nc2ccc([N+](=O)[O-])cn2)c1C,inactive
13,CCOC(=O)CSc1nncc2ccc(OC)c(OC)c12,inactive
14,CC(NC(=O)Nc1ccc(O)cc1)(C(F)(F)F)C(F)(F)F,inactive
15,N#Cc1c(-c2ccccc2)nc2n1CCS2,inactive
16,Nc1ccc(-c2nc3cc(N)ccc3n2CCO)cc1,inactive
17,CC(=O)Nc1ccc(C(=O)Nc2cccc(-c3cnc4ccccc4n3)c2)cc1,inactive
18,CC1=CC(C)(C)n2c(O)c(N=NC(N)=S)c3c(C)c(C)cc1c32,inactive
19,COC(=O)CCC(=O)OC1(C)C(=O)C2=CN(CCCOC(C)C)C(c3ccc(OC)cc3)=CC2=C(Br)C1=O (configuration not stated),inactive
20,O=C(O)C1Nc2ccc(Br)cc2C2C=CCC12 (configuration not stated),inactive
21,C/C(=N\Nc1ccc2nncn2n1)c1ccc(Br)s1,inactive
22,CC(=O)Nc1ccc(/C=N/Nc2ccc(C(=O)c3c(C)cc4ccccn34)cc2[N+](=O)[O-])cc1,inactive

row,SMILES,outcome
1,O=C1CC(Nc2ccc(N3CCOCC3)cc2)C(=O)N1c1cccc(C(F)(F)F)c1 (configuration not stated),inactive
2,O=C(O)c1ccc(-n2cccc2/C=N\NC(=O)c2cc3cc(Br)ccc3o2)cc1,inactive
3,CCOC(=O)C1CCN(C(=O)Nc2ccc3nc(-c4ccco4)c(-c4ccco4)nc3c2)CC1,inactive
4,O=C(O)Cn1c(=O)c2c(c3ccccc31)CCC2,inactive
5,O=C(O)c1cccc(-n2cccc2/C=C/[N+](=O)[O-])c1,inactive
6,Cc1cccc(NC(=S)NC(=O)/C=C/c2ccco2)c1,inactive
7,CC(=O)c1ccc(S(=O)(=O)Nc2cccc(-c3ccc(N4CCOCC4)nn3)c2)cc1,inactive
8,CCCCOC(=O)CCCN1C(=O)/C(=C2\SC(=S)N(CCCC(=O)OCCCC)C2=O)SC1=S,inactive
9,Nc1ncnc2c1cnn2C1CCCCC1,inactive
10,Cc1ccc(Nc2ccc(N)cc2S(=O)(=O)O)cc1,inactive
11,CCOCCCNC(=O)C1CCN(S(=O)(=O)CC)CC1,inactive
12,CCOC(=O)N1CCC(NC(=O)c2ccc(OC)c(CN3CC(=O)N4CCCC4C3=O)c2)CC1 (configuration not stated),inactive
13,C=CCN1C(=O)/C(=C\c2ccco2)C(C(=O)OC)=C1C,inactive
14,O=C(O)c1ccc(S(=O)(=O)c2ccc([N+](=O)[O-])cc2[N+](=O)[O-])cc1,inactive
15,O=[N+]([O-])c1ccccc1S(=O)(=O)NC1CCCC1,inactive
16,CCNC(=O)C1CC(=O)N(Cc2ccc(F)cc2)C(=Nc2ccc(OC)cc2)S1 (configuration not stated),inactive
17,CCOC(=O)C1CC(CN2C(=O)c3ccccc3C2=O)OC1=O (configuration not stated),inactive
18,CC1CCCCC1NC(=S)Nc1cccc(S(=O)(=O)N(C)C)c1 (configuration not stated),inactive
19,O=C1N(Cc2cccnc2)C[C@@H]2C[C@@H](c3ccc4nsnc4c3)N3CCC[C@@]123,inactive
20,Cc1cc(NC(=O)Cc2cccs2)no1,inactive
21,CN1CCN(NC(=O)c2ccc(S(=O)(=O)N3CC4(C)CC3CC(C)(C)C4)cc2)CC1 (configuration not stated),inactive
22,CCC(C)n1c(-c2cccc(S(=O)(=O)N3CCOCC3)c2)n[nH]c1=S (configuration not stated),inactive

row,SMILES,outcome
1,Cc1cc(NC(=O)Cn2cnc3c(nnn3-c3cccc(F)c3)c2=O)no1,inactive
2,Oc1c(CN2CCOCC2)cc(CN2CCOCC2)c(O)c1O,inactive
3,COc1ccccc1NS(=O)(=O)c1cc(C(=O)NCCN2CCOCC2)ccc1Cl,inactive
4,CCOc1ccc(-n2c(SCC(N)=O)nnc2-c2cccnc2)cc1,inactive
5,CN(Cc1cccs1)C(=O)Cn1cnc2ccccc2c1=O,inactive
6,O=C1CC(NCc2ccco2)C(=O)N1CCc1ccccc1 (configuration not stated),inactive
7,O=C(NCCc1ccccc1)c1ccc2nc(-c3ccco3)c(-c3ccco3)nc2c1,inactive
8,Cc1c(F)cccc1NC(=O)CCCCCC1NC(=O)NC1C (configuration not stated),inactive
9,CCN1C[C@@H]2[C@@H]3C(=O)N(Cc4ccccc4)C(=O)[C@@H]3[C@](C)(C(=O)OC)N2C1=NC1CCCCC1,inactive
10,CO[C@H]1C=CO[C@@]2(C)Oc3c(C)c(O)c4c(O)c(c(C=NN5CCN(C)CC5)c(O)c4c3C2=O)NC(=O)C(C)=CC=C[C@H](C)[C@H](O)[C@@H](C)[C@@H](O)[C@@H](C)[C@H](OC(C)=O)[C@@H]1C,inactive
11,CSc1ccc(CN(C)CC(=O)NC(=O)NCCC2=CCCCC2)cc1,inactive
12,CC1(OC(=O)C2CCCC2)C(=O)C=C2C=C(c3ccsc3)OC=C2C1=O (configuration not stated),inactive
13,CC1(CCl)N([O-])C2=C(CCCC2)[N+]1=O (configuration not stated),inactive
14,O=C(N/N=C/c1cccnc1)c1cc(O)c(O)c(O)c1,inactive
15,O=C(NN=C1CCCCCC1)c1cccnc1,inactive
16,Cc1cc(C)n(CC(=O)NNC(=O)c2ccc(NC(=O)CC#N)cc2)n1,inactive
17,CN(C)c1ccc(N/C=C/C(=O)c2ccco2)cc1,inactive
18,Nc1cc(N)nc(SCc2cc([N+](=O)[O-])cc3c2OCOC3)n1,inactive
19,Cc1ccc(N/N=C/c2c(C)c(C#N)c(=O)n(C)c2O)cc1C,inactive
20,O=S(=O)(c1ccc(NC(=S)N/N=C/c2ccc(O)c(O)c2)cc1)N1CCOCC1,inactive
21,Cn1ccnc1Sc1ccc(/C=N/NC(=O)c2ccccc2O)cc1[N+](=O)[O-],inactive
22,O=C1C(=Cc2ccco2)CCCC1=Cc1ccco1,inactive

row,SMILES,outcome
1,O=C(COC(=O)COc1ccc(Cl)cc1Cl)NC1CCCCCC1,inactive
2,CN1CCN(C(=O)/C(=C/c2ccc(F)cc2)NC(=O)c2ccccc2)CC1,inactive
3,O=C(Cc1c(F)cccc1Cl)NNC(=O)c1ccccc1Cl,inactive
4,COc1ccc2nc(-c3ccccc3)cc(C(=O)OCC(=O)N3CC(C)OC(C)C3)c2c1 (configuration not stated),inactive
5,O=C(c1coc(=O)c(Br)c1)N1CCCc2ccccc21,inactive
6,CCCCN(C(=O)c1ccccc1OCc1ccc(F)cc1)c1c(N)n(CC(C)C)c(=O)[nH]c1=O,inactive
7,COc1ccc(S(N)(=O)=O)cc1C(=O)OCC(=O)NC(C)(C#N)C1CC1 (configuration not stated),inactive
8,CCc1ccc(N2C(=O)Cc3c2nc(N)c(C#N)c3N)cc1,inactive
9,COC(=O)c1ccccc1NC(=O)c1noc2c1CCC2,inactive
10,O=C(CN1CCN(S(=O)(=O)c2ccc(F)cc2)CC1)c1ccc(O)c(O)c1,inactive
11,CC(C)(C)c1ccc(S(=O)(=O)N2CCCCC2)cc1,inactive
12,O=C(CCS(=O)(=O)c1ccc(Br)cc1)N1CCN(c2ccc(F)cc2)CC1,inactive
13,CC(=O)Nc1ccc(NC(=O)C(C)OC(=O)CC23CC4CC(CC(Br)(C4)C2)C3)cc1 (configuration not stated),inactive
14,CC(=O)OC1OCCOC1NC(=S)Nc1ccc(C)cc1 (configuration not stated),inactive
15,CC(C)(C)NCCCCOc1ccc(F)cc1,inactive
16,COC/C=C/C1=CC2=CC(=O)C(C)(OC(=O)c3ccco3)C(=O)C2=CO1 (configuration not stated),inactive
17,O=c1c(N=Nc2ccc(O)cc2)c(-c2ccccc2)[nH]n1-c1ccc([N+](=O)[O-])cc1,inactive
18,COc1ccc2nc(NNC(=O)c3cc(=O)c4ccccc4o3)sc2c1,inactive
19,O=C(c1cc2ccccc2o1)N1CC=C(c2ccccc2)CC1,inactive
